From PubChem BioAssay (NCI)
This is part of a sample that, as a whole, favours compounds with a hit. Of some 83,000 tested, about 20% had one in any assay.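 In brief: 96-well plates, 48 h treatment, single concentration, percent growth endpoint.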 Calls of active or inactive are those of the source. Rule for the calls: active = growth percent below 10; inactive = the rest.

Legend:
Assay in all cases: NCI-60 one-dose screen, 48 h (100 = growth as untreated, 0 = no growth, -100 = all killed)
Conditions in all cases: 10 µM unless noted
DU-145 prostate = tested on: DU-145 prostate
K-562 leukemia = tested on: K-562 leukemia
MALME-3M melanoma = tested on: MALME-3M melanoma
MDA-MB-231 breast = tested on: MDA-MB-231 breast
RXF 393 renal = tested on: RXF 393 renal
SF-268 CNS = tested on: SF-268 CNS
SF-295 CNS = tested on: SF-295 CNS
SF-539 CNS = tested on: SF-539 CNS
UACC-257 melanoma = tested on: UACC-257 melanoma
M14 melanoma = tested on: M14 melanoma

Measured: growth

O=c1c2ccccc2c(=O)c2c1sc1c(=O)c3ccc(O)cc3c(=O)c12
active: DU-145 prostate -98.5% | K-562 leukemia -11.6% | MALME-3M melanoma -96.5% | MDA-MB-231 breast -13.5% | RXF 393 renal -84% | SF-268 CNS -32.1% | SF-295 CNS -94.3% | SF-539 CNS -97.1% | UACC-257 melanoma -95.2% | M14 melanoma -87.5%

CCN(CC)Cc1cc(Nc2ccnc3cc(Cl)ccc23)ccc1O
inactive: DU-145 prostate 97.4% | K-562 leukemia 87.1% | MALME-3M melanoma 104% | MDA-MB-231 breast 72.3% | RXF 393 renal 97.4% | SF-268 CNS 77.8% | SF-295 CNS 93.4% | SF-539 CNS 85.6% | UACC-257 melanoma 112% | M14 melanoma 91.2%

CCNC(=O)Oc1ccc(/C(=C(/C)Cc2ccc(OC)cc2)c2ccc(OCCN3CCCCC3)cc2)cc1
active: K-562 leukemia 0.352% | M14 melanoma -14.2%
inactive: DU-145 prostate 83.5% | MALME-3M melanoma 68.1% | MDA-MB-231 breast 78.4% | RXF 393 renal 61.6% | SF-268 CNS 70% | SF-295 CNS 82.6% | SF-539 CNS 82.9% | UACC-257 melanoma 95.3%

O=P(O)(O)OCC1OC(n2cnc3c(NCc4ccco4)ncnc32)C(O)C1O (stereo not given)
inactive: K-562 leukemia 63.3% | MALME-3M melanoma 87.4% | SF-268 CNS 29.3% | SF-295 CNS 34.7% | SF-539 CNS 16.1% | UACC-257 melanoma 77.6% | M14 melanoma 34.5%
active: DU-145 prostate -58.5% | MDA-MB-231 breast -21.5% | RXF 393 renal 4.85%

COc1ccc(/C=C/C(=O)c2ccc(NC(=O)CSc3nc4c([nH]3)c(=O)n(C)c(=O)n4C)cc2)cc1OC
inactive: DU-145 prostate 97.4% | K-562 leukemia 79.3% | MALME-3M melanoma 95.9% | MDA-MB-231 breast 84.4% | RXF 393 renal 87.5% | SF-268 CNS 83% | SF-295 CNS 92.6% | SF-539 CNS 80.1% | UACC-257 melanoma 87.4% | M14 melanoma 92.5%

CC(=O)OC(c1ccccc1)C1CCOC1=O (stereo not given)
inactive: DU-145 prostate 115% | K-562 leukemia 108% | MALME-3M melanoma 107% | MDA-MB-231 breast 103% | RXF 393 renal 101% | SF-268 CNS 110% | SF-295 CNS 94.6% | SF-539 CNS 101% | UACC-257 melanoma 102% | M14 melanoma 99.9%

N#CC1=C(N)Oc2ccc3ccccc3c2C1c1ccc([N+](=O)[O-])cc1 (stereo not given)
inactive: DU-145 prostate 104% | K-562 leukemia 77.7% | MALME-3M melanoma 51.4% | MDA-MB-231 breast 57.8% | RXF 393 renal 94.7% | SF-268 CNS 80.5% | SF-295 CNS 84.6% | SF-539 CNS 85.7% | UACC-257 melanoma 89.3% | M14 melanoma 89.7%

O=C(O)c1ccc(-c2ccc(/C=N/Nc3nc(Nc4ccccc4)nc(N4CCCCC4)n3)o2)cc1
active: SF-295 CNS -21.9%
inactive: DU-145 prostate 66.7% | K-562 leukemia 67.5% | MALME-3M melanoma 59% | MDA-MB-231 breast 96.5% | RXF 393 renal 65.4% | SF-268 CNS 71.7% | SF-539 CNS 75.2% | UACC-257 melanoma 93.9% | M14 melanoma 83.1%

COc1ccc(/C=C(/C(=O)n2cnnn2)c2cc(OC)c(OC)c(OC)c2)cc1
inactive: DU-145 prostate 25.1% | K-562 leukemia 15.3% | MALME-3M melanoma 62.5% | MDA-MB-231 breast 36.7% | SF-268 CNS 49% | UACC-257 melanoma 70.2%
active: RXF 393 renal -4.36% | SF-295 CNS -7.45% | SF-539 CNS -7.92% | M14 melanoma -2.57%

CN(Cc1cnc2nc(N)nc(N)c2n1)c1ccc(C(=O)NC(CCC(=O)O)C(=O)O)cc1Br (stereo not given)
inactive: DU-145 prostate 25.2% | K-562 leukemia 31.1% | MALME-3M melanoma 98.1% | MDA-MB-231 breast 60.2% | RXF 393 renal 58.6% | SF-268 CNS 34.4% | SF-295 CNS 27% | UACC-257 melanoma 59.4% | M14 melanoma 30.9%
active: SF-539 CNS 6.95%

O=C(O)[C@@H](Cc1ccc2ccccc2c1)NC(=O)n1c2ccccc2c2ccccc21
inactive: DU-145 prostate 19.4% | K-562 leukemia 11.6% | MALME-3M melanoma 22% | MDA-MB-231 breast 15.6% | RXF 393 renal 14.6% | SF-268 CNS 42.5% | SF-295 CNS 11.6% | UACC-257 melanoma 57.7%
active: SF-539 CNS 1.16% | M14 melanoma 4.26%

NNCCc1ccc(NC(=O)CCCc2ccc(C(=O)Nc3ccccc3N)cc2)cc1
inactive: DU-145 prostate 90.7% | K-562 leukemia 43.5% | MALME-3M melanoma 56.9% | MDA-MB-231 breast 67.5% | RXF 393 renal 75.2% | SF-268 CNS 72.3% | SF-295 CNS 69% | SF-539 CNS 60.8% | UACC-257 melanoma 41.4% | M14 melanoma 72%

CCc1n(Cc2ccc3ccccc3n2)cc[n+]1Cc1ccc2ccccc2n1
inactive: DU-145 prostate 51.7% | K-562 leukemia 24.9% | MDA-MB-231 breast 31.1% | RXF 393 renal 46.6% | SF-268 CNS 29.6% | SF-295 CNS 64.7% | SF-539 CNS 24.5% | M14 melanoma 46.6%
active: MALME-3M melanoma -9.45% | UACC-257 melanoma -16.5%

CCCCNC(=O)Oc1ccc(/C(=C(/C)Cc2ccc(OC)cc2)c2ccc(OCCN3CCCCC3)cc2)cc1
inactive: DU-145 prostate 92.1% | MALME-3M melanoma 79.1% | MDA-MB-231 breast 87.6% | RXF 393 renal 71.5% | SF-268 CNS 81.2% | SF-295 CNS 86.8% | SF-539 CNS 80.4% | UACC-257 melanoma 99.2% | M14 melanoma 31%
active: K-562 leukemia -14.1%
